{
  "source": "PubChem BioAssay (NCATS)",
  "note": "Records with an inconclusive call do not appear. Calls of active or inactive are those of the source. Calls come from the whole dose curve; as a rule, active = well fitted inhibition curve with a large enough effect; inconclusive = small, poorly fitted or top-dose-only effect; inactive = flat fitted curve, though single readings scatter. % is set by controls: 0 for no effect and ±100 for the full control effect.",
  "data": [
    {"target": "Calcium and integrin-binding protein 1 (Homo sapiens) (UniProt Q99828)", "sequence (Q99828 whole entry, looked up)": "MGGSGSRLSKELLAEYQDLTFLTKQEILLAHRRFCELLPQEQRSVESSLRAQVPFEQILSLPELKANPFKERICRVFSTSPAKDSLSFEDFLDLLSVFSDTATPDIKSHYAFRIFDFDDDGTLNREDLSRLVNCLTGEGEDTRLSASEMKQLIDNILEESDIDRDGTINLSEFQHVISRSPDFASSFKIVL", "test": "Primary qHTS for Identification of Calcium Integrin Binding Protein 1 (CIB1) Competitor (AID 1508620); note: top concentration of the series differs between compounds", "settings": "CIB1-GST / FITC-alphaIIb peptide fluorescence polarization; series mostly up to 114 µM; activity change, negative = inhibition: at the top concentration", "how_it_was_run": "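Fluorescence polarization competition: GST-tagged CIB1 (1 uM final) preincubated with compound 15 min at room temperature, then FITC-labelled alphaIIb peptide (100 nM final) added. After 15 min at room temperature, polarization read at Ex 480/Em 540.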", "values": [
      {"compound": "c1cncc(CNc2ncnc3ccc(-c4ccco4)cc23)c1", "activity change, negative = inhibition": "-12.9% (inactive)"},
      {"compound": "O=C(OCC#CCSc1nnc(-c2ccc3ccccc3c2)o1)c1ccsc1", "activity change, negative = inhibition": "2.86% (inactive)"},
      {"compound": "Cc1cc2c(s1)c1cnn(Cc3cc(C(F)(F)F)ccc3F)c(=O)c1n2C", "activity change, negative = inhibition": "-0.885% (inactive)"},
      {"compound": "Cc1cccc(-n2cnc3cc(C(=O)N4CCC(C(F)(F)F)CC4)ccc32)c1", "activity change, negative = inhibition": "0.0136% (inactive)"},
      {"compound": "CC(=O)NC(c1cc(Cl)c2cccnc2c1O)C(C)C", "note": "(stereo not given)", "activity change, negative = inhibition": "-13% (inactive)"},
      {"compound": "O=S(=O)(c1cccc(F)c1)N1CCN(S(=O)(=O)c2ccc3c(c2)OCCO3)CC1", "activity change, negative = inhibition": "-4.8% (inactive)"},
      {"compound": "Cc1cc2c(s1)c1cnn(Cc3ccc(F)c(C)c3)c(=O)c1n2C", "activity change, negative = inhibition": "7.04% (inactive)"},
      {"compound": "Cc1cc(N[S+](=O)([O-])c2ccc(NC(=O)Cc3ccc4c(c3)OCCO4)cc2)no1", "activity change, negative = inhibition": "-13.6% (inactive)"},
      {"compound": "COc1ccc(C2Oc3ccccc3C(=O)N2Cc2ccccc2)cc1COc1ccc(NC(C)=O)cc1", "note": "(stereo not given)", "activity change, negative = inhibition": "-4.94% (inactive)"},
      {"compound": "O=S(=O)(c1ccccc1)N1CCN(c2nc(-c3ccc(Br)cc3)cs2)CC1", "activity change, negative = inhibition": "5.29% (inactive)"},
      {"compound": "Cc1cccc(-n2cnc3cc(C(=O)N4CCC(N5CCOCC5)CC4)ccc32)c1", "activity change, negative = inhibition": "1.48% (inactive)"},
      {"compound": "NC(=O)c1c(-c2ccccc2)no[n+]1[O-]", "activity change, negative = inhibition": "-1.64% (inactive)"},
      {"compound": "O=C(CNC(=O)c1ccc(C(F)(F)F)cc1)OC(C(=O)Nc1cc(C(F)(F)F)ccc1Cl)c1ccccc1", "note": "(stereo not given)", "activity change, negative = inhibition": "0.988% (inactive)"},
      {"compound": "O=C(NC1CCCc2c1cnn2-c1ccc(F)cc1F)c1ccccn1", "note": "(stereo not given)", "Potency": "inactive"},
      {"compound": "CC1(C)CC(=O)C2=C(C1)NC(Nc1nc3ccccc3o1)=NC21CCCCC1", "activity change, negative = inhibition": "-4.19% (inactive)"},
      {"compound": "CC(=O)Nc1oc(-c2cccc3ccccc23)nc1C#N", "activity change, negative = inhibition": "-3.59% (inactive)"},
      {"compound": "COc1ccc(C2=Nn3c(nnc3-c3ccccc3OC)SC2)cc1OCC1CC1", "activity change, negative = inhibition": "0.168% (inactive)"},
      {"compound": "CCn1cnc2c(Nc3cccc(Cl)c3)nc(C#N)nc21", "activity change, negative = inhibition": "0.819% (inactive)"},
      {"compound": "Cc1ccc2nc3sc(C(=O)Nc4ccncc4)cc3cc2c1", "activity change, negative = inhibition": "-1.51% (inactive)"},
      {"compound": "COc1cc(-c2ccc3ncnc(NCc4nc(C)cs4)c3c2)cc(OC)c1OC", "activity change, negative = inhibition": "-5.4% (inactive)"},
      {"compound": "Cc1cc(NS(=O)(=O)c2ccc(NC(=O)Cc3ccc(Cl)c(C(F)(F)F)c3)cc2)no1", "activity change, negative = inhibition": "-11.6% (inactive)"},
      {"compound": "CC(C)c1ccccc1-c1ncc(F)c(NCC2CCN(c3cnccn3)C2)n1", "note": "(stereo not given)", "activity change, negative = inhibition": "-0.61% (inactive)"},
      {"compound": "Cc1cc(C)n2ncc(C(=O)Nc3ccccc3)c2n1", "activity change, negative = inhibition": "-2.33% (inactive)"},
      {"compound": "COc1cccc(C2c3c(ncn(-c4ccc(Br)cc4)c3=N)Oc3ccc4ccccc4c32)c1", "note": "(stereo not given)", "activity change, negative = inhibition": "-9.4% (inactive)"},
      {"compound": "COc1cc(NC(=O)C(OC(=O)CNC(=O)c2ccccc2)c2ccccc2)c(OC)cc1Cl", "note": "(stereo not given)", "activity change, negative = inhibition": "1.25% (inactive)"},
      {"compound": "CC(C)c1ccccc1-c1nc2c(c(NCc3ccc(-c4cccnc4)cc3)n1)CNC2", "activity change, negative = inhibition": "-1.1% (inactive)"},
      {"compound": "COc1ccc(C2Nc3ccccc3C(=O)N2Cc2ccccc2)cc1COc1cccc(C)c1", "note": "(stereo not given)", "activity change, negative = inhibition": "-3.92% (inactive)"},
      {"compound": "O=[S+]([O-])(Nc1ccc(-c2nc3ccccc3[nH]2)cc1)c1ccc2c(c1)OCO2", "activity change, negative = inhibition": "-18.4% (inactive)"},
      {"compound": "Cc1nnc(-c2cnn(C)c2N)n1CCCc1ccncc1", "activity change, negative = inhibition": "2.64% (inactive)"},
      {"compound": "Cc1cc2c(s1)c1cnn(Cc3ccc(SC(F)(F)F)cc3)c(=O)c1n2C", "activity change, negative = inhibition": "-0.619% (inactive)"},
      {"compound": "CCc1nn2c(=O)cc(-c3ccncc3)nc2s1", "activity change, negative = inhibition": "-5.44% (inactive)"},
      {"compound": "c1nc(NCC2CCCOC2)c2cc(-c3ccc4c(c3)OCO4)ccc2n1", "note": "(stereo not given)", "activity change, negative = inhibition": "-13.3% (inactive)"},
      {"compound": "Oc1cc(Nc2ccccc2)cc2cccnc12", "activity change, negative = inhibition": "-4.53% (inactive)"},
      {"compound": "COc1ccc(C(=O)N(Cc2ccccc2)Cc2ccccc2)c(O)c1", "activity change, negative = inhibition": "0.72% (inactive)"},
      {"compound": "COc1ccc(-c2c(NC(C)=O)sc3c2CCNC3)cc1", "activity change, negative = inhibition": "3.02% (inactive)"},
      {"compound": "Cc1cc(NC(=O)Nc2nnc(C3CCCCC3)s2)ccc1Cl", "activity change, negative = inhibition": "1.31% (inactive)"},
      {"compound": "CCOc1ccc(CCN(C)C(=O)c2cc3sccc3n2Cc2ccccc2)cc1OCC", "activity change, negative = inhibition": "6.47% (inactive)"},
      {"compound": "Cc1cc(CNc2ncnc3ccc(-c4ccc5c(c4)OCO5)cc23)c(C)o1", "activity change, negative = inhibition": "-4.9% (inactive)"},
      {"compound": "CC(C)(C)OC(=O)NCC(=O)NNC(=O)c1cc2ccccc2[nH]1", "activity change, negative = inhibition": "-2.65% (inactive)"},
      {"compound": "Cc1cc(-c2nnc3n2CCC3)c(C)n1-c1ccccc1", "activity change, negative = inhibition": "5.46% (inactive)"}
    ]}
  ]
}
